Source: PMC7862700, “An all-to-all approach to the identification of sequence-specific readers for epigenetic DNA modifications on cytosine”

Columns and labels:
Test in all cases: DAPPL (digital affinity profiling via proximity ligation, sequencing); 10 mM Tris-HCl pH 7.5, 50 mM NaCl, 1 mM DTT, 4% glycerol, room temperature, 30 min; GST-TFs on glutathione beads, 16-mer random dsDNA library, 0.1% formaldehyde crosslink after washing; high values mean tight binding
FEV = molecular target: T1, FEV (Homo sapiens, UniProt Q99581 1-238); settings: protein: recombinant; tags: N-terminal GST; dsDNA, one strand shown
T1 sequence: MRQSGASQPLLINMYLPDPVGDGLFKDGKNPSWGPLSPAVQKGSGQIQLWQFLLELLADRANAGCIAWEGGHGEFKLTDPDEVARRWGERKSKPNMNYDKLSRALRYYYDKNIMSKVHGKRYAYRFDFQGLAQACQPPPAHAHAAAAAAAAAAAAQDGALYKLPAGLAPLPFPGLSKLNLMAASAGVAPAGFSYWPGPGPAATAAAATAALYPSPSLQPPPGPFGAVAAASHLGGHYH
Procedure, shortened: (§1)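 The binding signal reported is, for every hexamer, its read frequency for a factor over its read frequency for the tag-only sample. Reads came from pools of yeast-expressed, GST-fused human transcription factors on glutathione beads, barcoded with DNA and mixed with that sample, which were incubated with 200 nmole of a random double-stranded 16-mer DNA library in Tris/NaCl/DTT/glycerol buffer at room temperature for 30 min. After washing, the pools were crosslinked with 0.1% formaldehyde, proximity-ligated with BsaI/T4 ligase for 1 h at 37 °C, PCR-amplified and sequenced on an Illumina NextSeq500.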

ETV5 = ETV5 (Homo sapiens, UniProt P41161 1-510); settings: protein: recombinant; tags: N-terminal GST; dsDNA, one strand shown
Procedure, shortened: as §1

HSF1 = HSF1 (Homo sapiens, UniProt Q00613 1-529); settings: protein: recombinant; tags: N-terminal GST; chain copies: 3; dsDNA, one strand shown
Procedure, shortened: as §1

SPIC = molecular target: T2, SPIC (Homo sapiens, UniProt Q8N5J4 1-248); settings: protein: recombinant; tags: N-terminal GST; dsDNA, one strand shown
T2 sequence: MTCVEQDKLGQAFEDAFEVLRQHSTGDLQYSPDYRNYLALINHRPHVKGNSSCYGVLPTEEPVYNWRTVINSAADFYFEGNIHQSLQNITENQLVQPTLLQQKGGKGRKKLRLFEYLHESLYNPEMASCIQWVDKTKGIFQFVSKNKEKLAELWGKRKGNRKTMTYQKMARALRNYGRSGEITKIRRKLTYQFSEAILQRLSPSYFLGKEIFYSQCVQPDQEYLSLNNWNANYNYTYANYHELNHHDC
Procedure, shortened: as §1

ELF4 = ELF4 (Homo sapiens, UniProt Q99607 1-663); settings: protein: recombinant; tags: N-terminal GST; dsDNA, one strand shown
Procedure, shortened: as §1

ELK4 = molecular target: T3, ELK4 (Homo sapiens, UniProt P28324-2 1-405); settings: protein: recombinant; tags: N-terminal GST; dsDNA, one strand shown
T3 sequence: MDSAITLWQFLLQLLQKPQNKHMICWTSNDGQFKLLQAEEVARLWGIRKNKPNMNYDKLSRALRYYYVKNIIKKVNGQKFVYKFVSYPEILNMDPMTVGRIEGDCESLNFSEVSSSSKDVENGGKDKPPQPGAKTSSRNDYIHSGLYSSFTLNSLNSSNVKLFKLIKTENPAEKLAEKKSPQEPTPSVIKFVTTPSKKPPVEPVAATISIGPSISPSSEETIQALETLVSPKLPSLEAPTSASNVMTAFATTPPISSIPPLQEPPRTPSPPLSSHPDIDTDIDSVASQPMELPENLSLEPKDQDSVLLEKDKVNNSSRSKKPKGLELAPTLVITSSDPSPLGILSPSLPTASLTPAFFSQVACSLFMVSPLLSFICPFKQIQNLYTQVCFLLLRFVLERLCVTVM
Procedure, shortened: as §1

ETV2 = molecular target: T4, ETV2 (Homo sapiens, UniProt O00321 1-342); settings: protein: recombinant; tags: N-terminal GST; dsDNA, one strand shown
T4 sequence: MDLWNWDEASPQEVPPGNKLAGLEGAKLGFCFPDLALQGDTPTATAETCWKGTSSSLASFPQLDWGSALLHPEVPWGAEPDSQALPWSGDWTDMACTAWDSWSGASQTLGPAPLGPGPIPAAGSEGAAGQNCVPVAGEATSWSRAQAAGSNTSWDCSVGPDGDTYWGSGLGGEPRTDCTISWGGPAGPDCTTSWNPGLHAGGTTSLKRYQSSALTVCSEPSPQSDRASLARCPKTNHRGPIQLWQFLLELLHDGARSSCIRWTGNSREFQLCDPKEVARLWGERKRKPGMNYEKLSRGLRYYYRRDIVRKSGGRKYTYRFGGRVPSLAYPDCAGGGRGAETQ
Procedure, shortened: as §1

ELF3 = molecular target: T5, ELF3 (Homo sapiens, UniProt P78545 1-371); settings: protein: recombinant; tags: N-terminal GST; dsDNA, one strand shown
T5 sequence: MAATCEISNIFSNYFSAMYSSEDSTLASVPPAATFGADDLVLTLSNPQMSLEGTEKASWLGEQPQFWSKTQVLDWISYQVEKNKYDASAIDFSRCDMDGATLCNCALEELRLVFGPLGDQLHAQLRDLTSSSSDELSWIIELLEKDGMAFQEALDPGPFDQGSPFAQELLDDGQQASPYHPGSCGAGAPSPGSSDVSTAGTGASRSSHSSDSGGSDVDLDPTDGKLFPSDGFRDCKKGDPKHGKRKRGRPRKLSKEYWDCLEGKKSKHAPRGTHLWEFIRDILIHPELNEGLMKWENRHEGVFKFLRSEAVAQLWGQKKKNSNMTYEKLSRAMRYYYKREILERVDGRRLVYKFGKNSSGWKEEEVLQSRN
Procedure, shortened: as §1

CRX = CRX (Homo sapiens, UniProt O43186 1-299); settings: protein: recombinant; tags: N-terminal GST; dsDNA, one strand shown
Procedure, shortened: as §1

ETV1 = ETV1 (Homo sapiens, UniProt P50549 1-477); settings: protein: recombinant; tags: N-terminal GST; dsDNA, one strand shown
Procedure, shortened: as §1

ERF = molecular target: T6, ERF (Homo sapiens, UniProt P50548 1-548); settings: protein: recombinant; tags: N-terminal GST; dsDNA, one strand shown
T6 sequence: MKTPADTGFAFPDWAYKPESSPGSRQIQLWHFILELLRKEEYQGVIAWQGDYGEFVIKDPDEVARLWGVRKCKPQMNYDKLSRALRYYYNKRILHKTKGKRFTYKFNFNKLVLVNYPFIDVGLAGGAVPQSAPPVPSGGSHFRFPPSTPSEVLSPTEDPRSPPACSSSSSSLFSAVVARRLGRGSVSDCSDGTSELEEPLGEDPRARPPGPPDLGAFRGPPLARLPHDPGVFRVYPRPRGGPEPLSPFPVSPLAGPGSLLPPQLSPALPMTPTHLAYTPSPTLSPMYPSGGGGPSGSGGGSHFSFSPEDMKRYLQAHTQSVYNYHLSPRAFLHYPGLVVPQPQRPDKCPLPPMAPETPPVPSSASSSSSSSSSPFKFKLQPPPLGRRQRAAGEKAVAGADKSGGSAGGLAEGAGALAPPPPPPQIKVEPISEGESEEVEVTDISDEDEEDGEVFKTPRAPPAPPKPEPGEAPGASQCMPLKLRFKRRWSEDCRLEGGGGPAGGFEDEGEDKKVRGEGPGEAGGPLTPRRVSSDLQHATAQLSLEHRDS
Procedure, shortened: as §1

ETV3L = molecular target: T7, ETV3L (Homo sapiens, UniProt Q6ZN32 1-361); settings: protein: recombinant; tags: N-terminal GST; dsDNA, one strand shown
T7 sequence: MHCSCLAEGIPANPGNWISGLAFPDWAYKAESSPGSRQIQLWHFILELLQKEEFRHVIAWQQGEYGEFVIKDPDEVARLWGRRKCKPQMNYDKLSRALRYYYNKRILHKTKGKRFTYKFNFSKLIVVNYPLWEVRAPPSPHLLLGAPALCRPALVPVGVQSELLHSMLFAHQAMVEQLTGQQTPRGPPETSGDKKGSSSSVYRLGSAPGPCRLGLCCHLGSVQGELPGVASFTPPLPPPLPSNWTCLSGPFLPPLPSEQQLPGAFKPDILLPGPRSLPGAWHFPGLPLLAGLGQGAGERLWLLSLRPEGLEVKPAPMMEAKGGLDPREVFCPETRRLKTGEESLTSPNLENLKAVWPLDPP
Procedure, shortened: as §1

ETS2 = molecular target: T8, ETS2 (Homo sapiens, UniProt P15036 1-469); settings: protein: recombinant; tags: N-terminal GST; dsDNA, one strand shown
T8 sequence: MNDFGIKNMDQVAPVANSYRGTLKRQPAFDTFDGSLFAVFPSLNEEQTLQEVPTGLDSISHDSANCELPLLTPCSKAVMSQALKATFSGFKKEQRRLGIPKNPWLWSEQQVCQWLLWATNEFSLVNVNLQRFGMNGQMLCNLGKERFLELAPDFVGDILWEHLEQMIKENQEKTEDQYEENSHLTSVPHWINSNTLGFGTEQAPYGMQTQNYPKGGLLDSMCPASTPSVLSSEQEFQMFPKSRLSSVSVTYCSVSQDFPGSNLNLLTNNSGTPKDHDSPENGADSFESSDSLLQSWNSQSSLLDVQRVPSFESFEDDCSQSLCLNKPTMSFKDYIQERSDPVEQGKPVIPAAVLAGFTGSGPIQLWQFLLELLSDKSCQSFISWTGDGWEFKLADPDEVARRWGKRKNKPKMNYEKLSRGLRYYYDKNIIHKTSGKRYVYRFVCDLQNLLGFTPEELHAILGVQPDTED
Procedure, shortened: as §1

SPDEF = molecular target: T9, SPDEF (Homo sapiens, UniProt O95238 1-335); settings: protein: recombinant; tags: N-terminal GST; dsDNA, one strand shown
T9 sequence: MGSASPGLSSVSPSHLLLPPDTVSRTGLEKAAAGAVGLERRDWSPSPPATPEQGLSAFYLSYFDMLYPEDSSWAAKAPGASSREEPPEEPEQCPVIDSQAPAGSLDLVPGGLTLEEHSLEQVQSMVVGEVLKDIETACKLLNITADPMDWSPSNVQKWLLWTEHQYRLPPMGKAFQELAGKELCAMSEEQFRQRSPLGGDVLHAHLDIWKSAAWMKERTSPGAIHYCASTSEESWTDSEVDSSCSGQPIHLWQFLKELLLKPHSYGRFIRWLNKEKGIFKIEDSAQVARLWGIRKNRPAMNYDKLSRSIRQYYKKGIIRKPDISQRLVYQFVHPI
Procedure, shortened: as §1

ETV7 = molecular target: T10, ETV7 (Homo sapiens, UniProt Q9Y603 1-341); settings: protein: recombinant; tags: N-terminal GST; dsDNA, one strand shown
T10 sequence: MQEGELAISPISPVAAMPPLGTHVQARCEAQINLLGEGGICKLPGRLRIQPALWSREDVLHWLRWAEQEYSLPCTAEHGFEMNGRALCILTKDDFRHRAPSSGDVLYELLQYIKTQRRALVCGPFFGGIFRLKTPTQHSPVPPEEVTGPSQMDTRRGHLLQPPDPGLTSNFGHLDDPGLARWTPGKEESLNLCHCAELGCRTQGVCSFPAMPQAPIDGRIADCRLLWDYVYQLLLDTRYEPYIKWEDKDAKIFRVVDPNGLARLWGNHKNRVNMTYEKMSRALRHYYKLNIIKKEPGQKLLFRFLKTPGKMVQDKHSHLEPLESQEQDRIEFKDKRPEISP
Procedure, shortened: as §1

ELF5 = molecular target: T11, ELF5 (Homo sapiens, UniProt Q9UKW6-2 1-255); settings: protein: recombinant; tags: N-terminal GST; dsDNA, one strand shown
T11 sequence: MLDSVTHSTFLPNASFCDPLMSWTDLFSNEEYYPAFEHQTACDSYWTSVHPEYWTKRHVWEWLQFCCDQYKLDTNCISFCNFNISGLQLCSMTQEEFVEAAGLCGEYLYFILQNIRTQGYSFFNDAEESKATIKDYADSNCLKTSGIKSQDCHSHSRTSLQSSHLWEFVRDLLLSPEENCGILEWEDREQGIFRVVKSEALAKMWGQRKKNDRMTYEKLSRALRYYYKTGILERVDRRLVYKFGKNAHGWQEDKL
Procedure, shortened: as §1

ETV3 = molecular target: T12, ETV3 (Homo sapiens, UniProt P41162-2 1-143); settings: protein: recombinant; tags: N-terminal GST; dsDNA, one strand shown
T12 sequence: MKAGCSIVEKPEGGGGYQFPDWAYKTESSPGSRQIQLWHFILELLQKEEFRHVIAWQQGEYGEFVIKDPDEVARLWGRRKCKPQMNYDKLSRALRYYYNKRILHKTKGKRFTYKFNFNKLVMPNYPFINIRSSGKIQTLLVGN
Procedure, shortened: as §1

ETV6 = ETV6 (Homo sapiens, UniProt P41212 1-452); settings: protein: recombinant; tags: N-terminal GST; dsDNA, one strand shown
Procedure, shortened: as §1

Sequence of ELF4 (Q99607 whole entry): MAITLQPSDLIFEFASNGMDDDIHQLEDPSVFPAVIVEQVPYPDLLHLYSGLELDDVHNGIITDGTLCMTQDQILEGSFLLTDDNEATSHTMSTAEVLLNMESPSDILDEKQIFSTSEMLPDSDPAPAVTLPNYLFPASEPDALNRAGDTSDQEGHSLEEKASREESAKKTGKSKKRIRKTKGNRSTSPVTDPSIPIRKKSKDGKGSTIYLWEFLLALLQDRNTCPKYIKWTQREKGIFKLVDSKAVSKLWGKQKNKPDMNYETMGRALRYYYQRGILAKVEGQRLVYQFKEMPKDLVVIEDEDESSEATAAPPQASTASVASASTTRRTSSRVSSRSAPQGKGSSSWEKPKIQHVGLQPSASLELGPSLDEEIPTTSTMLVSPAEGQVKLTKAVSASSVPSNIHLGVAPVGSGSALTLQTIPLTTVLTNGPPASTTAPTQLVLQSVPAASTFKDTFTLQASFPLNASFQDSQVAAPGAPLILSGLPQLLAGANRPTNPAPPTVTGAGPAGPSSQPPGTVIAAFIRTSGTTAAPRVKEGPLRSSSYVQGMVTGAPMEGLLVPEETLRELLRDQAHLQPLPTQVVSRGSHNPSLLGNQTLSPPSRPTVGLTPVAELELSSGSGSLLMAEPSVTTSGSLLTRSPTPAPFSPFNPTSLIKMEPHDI
Sequence of CRX (O43186 whole entry): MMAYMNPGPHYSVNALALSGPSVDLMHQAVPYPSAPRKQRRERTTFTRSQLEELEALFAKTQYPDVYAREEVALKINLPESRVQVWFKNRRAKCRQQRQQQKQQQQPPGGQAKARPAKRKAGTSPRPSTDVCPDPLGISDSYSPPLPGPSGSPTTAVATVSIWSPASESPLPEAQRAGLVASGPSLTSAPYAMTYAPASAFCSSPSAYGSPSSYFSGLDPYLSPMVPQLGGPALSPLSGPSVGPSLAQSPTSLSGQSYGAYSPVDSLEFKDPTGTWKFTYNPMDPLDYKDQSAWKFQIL
Sequence of ETV6 (P41212 whole entry): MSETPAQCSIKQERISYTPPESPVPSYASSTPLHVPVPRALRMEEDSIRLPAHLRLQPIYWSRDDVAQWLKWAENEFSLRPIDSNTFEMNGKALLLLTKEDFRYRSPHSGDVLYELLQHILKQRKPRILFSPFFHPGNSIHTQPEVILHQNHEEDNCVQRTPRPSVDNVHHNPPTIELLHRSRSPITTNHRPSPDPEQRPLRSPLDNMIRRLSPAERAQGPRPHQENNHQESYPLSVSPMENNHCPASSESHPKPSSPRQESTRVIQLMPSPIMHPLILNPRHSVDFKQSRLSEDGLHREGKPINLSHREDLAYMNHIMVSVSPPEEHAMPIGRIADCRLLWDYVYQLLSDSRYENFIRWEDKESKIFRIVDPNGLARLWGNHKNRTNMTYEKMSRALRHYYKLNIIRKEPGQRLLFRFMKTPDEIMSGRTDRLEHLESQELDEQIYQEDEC
Sequence of HSF1 (Q00613 whole entry): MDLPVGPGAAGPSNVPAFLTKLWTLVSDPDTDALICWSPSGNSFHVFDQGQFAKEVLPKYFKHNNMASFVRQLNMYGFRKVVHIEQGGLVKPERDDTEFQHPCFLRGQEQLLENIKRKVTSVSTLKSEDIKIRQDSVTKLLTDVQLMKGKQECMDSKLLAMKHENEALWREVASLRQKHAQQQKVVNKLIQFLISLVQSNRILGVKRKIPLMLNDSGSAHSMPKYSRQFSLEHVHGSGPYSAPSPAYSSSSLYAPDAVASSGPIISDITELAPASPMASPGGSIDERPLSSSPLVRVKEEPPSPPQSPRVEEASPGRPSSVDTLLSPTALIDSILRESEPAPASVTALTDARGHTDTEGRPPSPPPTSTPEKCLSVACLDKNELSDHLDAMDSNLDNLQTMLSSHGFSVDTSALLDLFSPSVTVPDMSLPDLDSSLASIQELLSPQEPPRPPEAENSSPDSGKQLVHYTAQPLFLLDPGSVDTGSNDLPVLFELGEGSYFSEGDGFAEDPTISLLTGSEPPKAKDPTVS
Sequence of ETV1 (P50549 whole entry): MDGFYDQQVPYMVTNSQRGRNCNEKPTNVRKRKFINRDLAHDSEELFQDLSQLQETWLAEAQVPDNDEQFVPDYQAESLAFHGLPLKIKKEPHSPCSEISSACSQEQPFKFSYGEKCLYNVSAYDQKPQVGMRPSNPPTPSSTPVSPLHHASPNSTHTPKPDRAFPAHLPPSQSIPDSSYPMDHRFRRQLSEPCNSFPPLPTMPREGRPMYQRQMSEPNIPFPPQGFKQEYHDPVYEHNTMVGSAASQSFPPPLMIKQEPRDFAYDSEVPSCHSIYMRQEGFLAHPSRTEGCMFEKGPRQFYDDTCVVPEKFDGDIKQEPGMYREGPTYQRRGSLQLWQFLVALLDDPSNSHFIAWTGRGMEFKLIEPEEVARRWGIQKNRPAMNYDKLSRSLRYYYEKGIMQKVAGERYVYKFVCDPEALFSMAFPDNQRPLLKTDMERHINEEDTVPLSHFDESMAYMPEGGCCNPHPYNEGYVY
Sequence of ETV5 (P41161 whole entry): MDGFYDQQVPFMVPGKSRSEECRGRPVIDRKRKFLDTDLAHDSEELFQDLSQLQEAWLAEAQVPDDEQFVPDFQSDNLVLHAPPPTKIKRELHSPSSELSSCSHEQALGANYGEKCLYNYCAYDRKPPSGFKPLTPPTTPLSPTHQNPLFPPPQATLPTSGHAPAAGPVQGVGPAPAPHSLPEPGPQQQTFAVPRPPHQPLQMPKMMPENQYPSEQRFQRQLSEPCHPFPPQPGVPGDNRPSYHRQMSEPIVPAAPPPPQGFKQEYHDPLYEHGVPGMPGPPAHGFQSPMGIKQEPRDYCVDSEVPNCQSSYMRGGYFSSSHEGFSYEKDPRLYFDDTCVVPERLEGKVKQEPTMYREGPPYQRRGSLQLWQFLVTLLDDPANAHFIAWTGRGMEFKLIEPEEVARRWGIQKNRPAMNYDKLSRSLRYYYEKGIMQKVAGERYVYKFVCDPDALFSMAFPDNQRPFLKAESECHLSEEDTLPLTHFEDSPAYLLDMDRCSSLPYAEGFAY

## TTTGCA
FEV
  binding signal: 1.18 fold enrichment (6-mer frequency, TF over GST control)
ETV5
  binding signal: 1.22 fold enrichment (6-mer frequency, TF over GST control)
HSF1
  binding signal: 1.26 fold enrichment (6-mer frequency, TF over GST control)
SPIC
  binding signal: 1.23 fold enrichment (6-mer frequency, TF over GST control)
ELF4
  binding signal: 1.29 fold enrichment (6-mer frequency, TF over GST control)
ELK4
  binding signal: 1.3 fold enrichment (6-mer frequency, TF over GST control)
ETV2
  binding signal: 1.24 fold enrichment (6-mer frequency, TF over GST control)
ELF3
  binding signal: 1.28 fold enrichment (6-mer frequency, TF over GST control)
CRX
  binding signal: 1.48 fold enrichment (6-mer frequency, TF over GST control)
ETV1
  binding signal: 1.29 fold enrichment (6-mer frequency, TF over GST control)
ERF
  binding signal: 1.13 fold enrichment (6-mer frequency, TF over GST control)
ETV3L
  binding signal: 1.31 fold enrichment (6-mer frequency, TF over GST control)
ETS2
  binding signal: 1.14 fold enrichment (6-mer frequency, TF over GST control)
SPDEF
  binding signal: 1.23 fold enrichment (6-mer frequency, TF over GST control)
ETV7
  binding signal: 1.21 fold enrichment (6-mer frequency, TF over GST control)
ELF5
  binding signal: 1.24 fold enrichment (6-mer frequency, TF over GST control)
ETV3
  binding signal: 1.26 fold enrichment (6-mer frequency, TF over GST control)
ETV6
  binding signal: 1.32 fold enrichment (6-mer frequency, TF over GST control)
